Hits are enriched below; roughly 4.8% of the tested compounds scored in any of these assays.
ssDAF12 agonist: S. stercoralis DAF-12 nuclear receptor activators, primary screen, cell-based, luminescence, HEK293, GRIP1 co-expression, lit1-tk-luc. Nuclear hormone receptor DAF-12 (Strongyloides stercoralis). HEK293 ssDAF-12/GRIP1 lit1-tk-luc reporter; % of 3 µM dafachronic acid response. AID 652126, 2013. activation, % at 6.8 µM. actives 1% (n = 370,000);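 active = activation above the mean over all tested compounds plus 3 SD, cut at about 0.9% in these data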;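 note: 0% = DMSO-only wells and 100% = 3 µM delta7-dafachronic acid wells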
hgDAF12 agonist: H. glycines DAF-12 receptor agonists, primary screen, cell-based, luminescence, HEK293, GAL4 fusion, UAS-luciferase. Nuclear hormone receptor DAF-12 (Heterodera glycines), GAL4 fusion. HEK293 GAL4-hgDAF12 UAS-luciferase reporter, agonist luminescence; normalized to butyrate control. activation, % at 6.8 µM. actives 1.8% (n = 370,000). AID 687014, 2013;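 active = activation above a cutoff set at the mean of all screened compounds plus 3 SD, cut at about 10% in these data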;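 note: 0% = DMSO wells and 100% = sodium butyrate wells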
SMARCA2 activ: SMARCA2 (BRM) function activators, primary screen, cell-based, luminescence, high throughput; MG213 cells, MMTV-luciferase reporter, dexamethasone, overnight; activation, % at 9.1 µM; actives 1% (n = 370,000); in the data active = activation above about 7.8%;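 note: 0% = vehicle wells and 100% = reference activator wells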
DAX1 inh-1: DAX1 (NR0B1) inhibitors, primary screen, cell-based, HEK293, Gal4-DAX1, luciferase luminescence; HEK293 Gal4-DAX1 luciferase reporter; AID 504766, 2011; actives 0.99% (n = 340,000); inhibition, % at 6.75 µM;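 active = inhibition above the mean over all tested compounds plus 3 SD, cut at about 4.2% in these data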;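 note: 0% = DAX1-transfected cells with DMSO and 100% = empty-vector control cells with DMSO; inhibition shows as a rise in luminescence from relieved DAX1 repression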
Target sequence (P51843 207-470 limits assumed): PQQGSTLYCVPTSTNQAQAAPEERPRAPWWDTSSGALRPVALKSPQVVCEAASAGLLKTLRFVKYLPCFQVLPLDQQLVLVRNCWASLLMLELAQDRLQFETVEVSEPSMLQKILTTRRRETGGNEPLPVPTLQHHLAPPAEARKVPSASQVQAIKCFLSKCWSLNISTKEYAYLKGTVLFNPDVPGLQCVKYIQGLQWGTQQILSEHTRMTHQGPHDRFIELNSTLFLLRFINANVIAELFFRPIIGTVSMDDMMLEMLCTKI
hcDAF12 agonist: H. contortus DAF-12 nuclear receptor activators, primary screen, cell-based, luminescence, HEK293, lit1-tk-luc reporter. activation, % at 6.8 µM. AID 652067, 2013. actives 1.4% (n = 370,000). HEK293 hcDAF-12 lit1-tk-luc reporter; 0% DMSO, 100% Δ7-dafachronic acid;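 active = activation above the mean of all tested compounds plus 3 SD, cut at about 5.5% in these data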;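 note: 100% = response to 3 µM Δ7-dafachronic acid high control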
DAX1 inh-2: DAX1 (NR0B1) inhibitors on StAR promoter, primary screen, cell-based, luminescence, SF-1 (NR5A1), full-length DAX-1; inhibition, % at 6.8 µM; HEK293T StAR-luciferase reporter, SF-1/DAX-1 repression relief; actives 1.1% (n = 370,000);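 active = inhibition above the mean over all tested compounds plus 3 SD, cut at about 3.6% in these data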;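 note: 0% = DAX-1 cells with DMSO and 100% = cells lacking DAX-1 with DMSO; higher inhibition means more luminescence from relief of DAX-1 repression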
LXRb hcDAF ctr: LXR agonists, Gal4 luciferase reporter, confirmation, counter-screen for hcDAF-12 agonist project, cell-based, luminescence, HEK293, H. contortus campaign | activation, % at 6.8 µM | shares compounds with hcDAF12 agonist | 3,400 tested, under 10 active | HEK293 Gal4-LXR tk-luc reporter, 24 h; normalized: DMSO 0%, positive control 100%;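 active = mean percent activation of the reporter above a cutoff set as the average over tested compounds plus their standard deviation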
hcDAF12 ag: H. contortus DAF-12 receptor agonists, confirmation, cell-based, luminescence, HEK293, lit1-tk-luc, triplicate | activation, % at 6.8 µM | shares compounds with hcDAF12 agonist | actives 61% (n = 3,400) | HEK293 hcDAF-12 lit1-tk-luc reporter; % of Δ7-dafachronic acid response | AID 743032, 2013;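 active = mean activation across triplicate tests above the threshold derived from the earlier primary screen, cut at about 5.5% in these data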;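 note: 0% = DMSO only wells and 100% = 3 µM Δ7-dafachronic acid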
Active calls of the source: *; / = no result given.

SMILES | ssDAF12 agonist | hgDAF12 agonist | SMARCA2 activ | DAX1 inh-1 | hcDAF12 agonist | DAX1 inh-2 | LXRb hcDAF ctr | hcDAF12 ag
C=CCNC(=S)Nc1c(C(=O)OC)[nH]c2cc(OC)ccc12 | 0.6 | 7.3 | 4.4 | 1.1 | 9.7* | 0.8 | 0.5 | 7.5*
O=C(Nc1nnc(-c2ccccc2Cl)o1)c1nc2ccccc2s1 | 1.2* | 6.2 | 1.5 | 0.6 | 8.8* | 0.6 | -0.3 | 4.8
COc1ccc(/C=C2\CCc3ccccc3C2=O)cc1O | 0.8 | 5.9 | 1.3 | -2.2 | 8.5* | 0.5 | 1.2 | 6.9*
Cc1cccc(/N=C/c2c(O)[nH]c3ccccc23)n1 | 1.2* | 12.0* | 3.2 | 2.8 | 10.5* | 2.0 | 1.1 | 9.2*
C[C@H](NC(=O)[C@H](Cc1ccccc1)NC(=O)c1cc2cc(Cl)ccc2n1C)C(=O)O | 0.3 | 0.9 | -1.5 | -0.4 | 6.8* | -0.4 | -0.2 | 3.5
NS(=O)(=O)c1cccc(NC(=O)CN2C(=O)C(=O)N(Cc3ccccc3)C2=O)c1 | -0.7 | 2.3 | -4.3 | -1.0 | -0.8 | 0.9 | / | /
O=C(Nc1cccc(C(=O)O)c1)/C(=C/c1ccccc1)NC(=O)c1cccc(Br)c1 | -1.6 | -3.2 | -5.5 | -2.0 | -0.1 | -0.3 | / | /
COc1ccc(Cc2nc3ccc(C(=O)N(C)CCn4ccnc4)cc3o2)cc1OC | -0.7 | 2.8 | 0.6 | -0.1 | -1.4 | -0.2 | / | /
CCN(C(=O)CN1C(=O)NC(CCSC)C1=O)C1CCS(=O)(=O)C1 (stereo not given) | -1.2 | 2.4 | -3.0 | 0.4 | 0.2 | -1.1 | / | /
COc1ccc2c(C(=O)c3ccc(Cl)cc3)n(CCCC(N)=O)[n+]([O-])c2c1 | 0.2 | 0.5 | 2.4 | 1.3 | 6.9* | 0.5 | -0.2 | 3.5
COc1cccc(NC(=O)c2cc3ccccc3o/c2=N\O)c1 | 1.1* | 12.3* | 0.5 | -3.5 | 7.5* | 1.8 | 1.8 | 10.7*
c1ccc(-c2cc3cc4c(cc3cn2)OCO4)cc1 | 1.4* | 12.8* | 5.3 | 2.9 | 8.1* | 1.6 | 1.6 | 8.5*
COc1cc(OC)cc(-c2cc3cc4c(cc3cn2)OCO4)c1 | / | / | / | -1.1 | / | / | / | /
O=C(Nc1ccccn1)c1ccc2ccccc2c1O | 1.5* | 9.6 | 1.0 | 3.8 | 8.4* | 1.8 | 0.8 | 8.7*
Clc1ccc(/C=N/NC2=Nc3cccc4cccc2c34)cc1 | 0.5 | 7.1 | 3.9 | 3.7 | 6.7* | 1.4 | 1.1 | 10.1*
Cc1cccc2nc(CSc3nnnn3-c3ccccc3)cn12 | -0.9 | 0.8 | -1.2 | -0.5 | -2.1 | -0.1 | / | /
Cc1cc(C)nc(NC(=O)CSc2nc3ccccc3s2)n1 | 2.1* | 9.9 | 6.0 | 0.9 | 7.7* | 3.0 | 1.0 | 9.3*
O=C(c1ccc(-c2ccc([N+](=O)[O-])cc2)o1)N1CCCCC1 | -0.7 | 17.3* | 5.9 | 3.6 | 8.4* | 2.0 | 0.9 | 4.8
O=C(Nc1nc2ccc(Cl)cc2s1)C1CC1 | -1.8 | 0.8 | -2.2 | -2.1 | 0.7 | -0.3 | / | /
CCOC(=O)C1CCCN(C(=O)c2cc(OC)ccc2Br)CC1 (stereo not given) | -1.6 | 3.5 | -1.7 | / | -1.1 | -0.1 | / | /
Nc1ccc2oc3ncccc3c(=O)c2c1 | -0.8 | 3.9 | 1.1 | -0.4 | -0.6 | 0.3 | / | /

Screens from PubChem BioAssay.
